From PubChem BioAssay
A number with no mark means an inactive call. Calls of active or inactive are those of the source. Cut-off read from the data, not from the text of the source, unless noted: active = inhibition above about 25%; inactive = the rest.

Target: Nuclear receptor coactivator 1 (Homo sapiens) (UniProt Q15788)
Assay: NCOA1 GAL4-fusion reporter inhibition – cell-based, luminescence, quadruplicate, confirmation (AID 588820;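 active = mean inhibition above 46.68%, the untreated control wells mean plus 3 SD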;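 note: 0% = DMSO wells and 100% = gossypol 36 µM treated wells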)
Details: HEK293 GAL4-SRC1 luciferase reporter, at 3.6 µM, stronger effect = higher value

Nuclear receptor coactivator 1 (Homo sapiens), sequence (Q15788 whole entry, looked up, the tested form may be a part): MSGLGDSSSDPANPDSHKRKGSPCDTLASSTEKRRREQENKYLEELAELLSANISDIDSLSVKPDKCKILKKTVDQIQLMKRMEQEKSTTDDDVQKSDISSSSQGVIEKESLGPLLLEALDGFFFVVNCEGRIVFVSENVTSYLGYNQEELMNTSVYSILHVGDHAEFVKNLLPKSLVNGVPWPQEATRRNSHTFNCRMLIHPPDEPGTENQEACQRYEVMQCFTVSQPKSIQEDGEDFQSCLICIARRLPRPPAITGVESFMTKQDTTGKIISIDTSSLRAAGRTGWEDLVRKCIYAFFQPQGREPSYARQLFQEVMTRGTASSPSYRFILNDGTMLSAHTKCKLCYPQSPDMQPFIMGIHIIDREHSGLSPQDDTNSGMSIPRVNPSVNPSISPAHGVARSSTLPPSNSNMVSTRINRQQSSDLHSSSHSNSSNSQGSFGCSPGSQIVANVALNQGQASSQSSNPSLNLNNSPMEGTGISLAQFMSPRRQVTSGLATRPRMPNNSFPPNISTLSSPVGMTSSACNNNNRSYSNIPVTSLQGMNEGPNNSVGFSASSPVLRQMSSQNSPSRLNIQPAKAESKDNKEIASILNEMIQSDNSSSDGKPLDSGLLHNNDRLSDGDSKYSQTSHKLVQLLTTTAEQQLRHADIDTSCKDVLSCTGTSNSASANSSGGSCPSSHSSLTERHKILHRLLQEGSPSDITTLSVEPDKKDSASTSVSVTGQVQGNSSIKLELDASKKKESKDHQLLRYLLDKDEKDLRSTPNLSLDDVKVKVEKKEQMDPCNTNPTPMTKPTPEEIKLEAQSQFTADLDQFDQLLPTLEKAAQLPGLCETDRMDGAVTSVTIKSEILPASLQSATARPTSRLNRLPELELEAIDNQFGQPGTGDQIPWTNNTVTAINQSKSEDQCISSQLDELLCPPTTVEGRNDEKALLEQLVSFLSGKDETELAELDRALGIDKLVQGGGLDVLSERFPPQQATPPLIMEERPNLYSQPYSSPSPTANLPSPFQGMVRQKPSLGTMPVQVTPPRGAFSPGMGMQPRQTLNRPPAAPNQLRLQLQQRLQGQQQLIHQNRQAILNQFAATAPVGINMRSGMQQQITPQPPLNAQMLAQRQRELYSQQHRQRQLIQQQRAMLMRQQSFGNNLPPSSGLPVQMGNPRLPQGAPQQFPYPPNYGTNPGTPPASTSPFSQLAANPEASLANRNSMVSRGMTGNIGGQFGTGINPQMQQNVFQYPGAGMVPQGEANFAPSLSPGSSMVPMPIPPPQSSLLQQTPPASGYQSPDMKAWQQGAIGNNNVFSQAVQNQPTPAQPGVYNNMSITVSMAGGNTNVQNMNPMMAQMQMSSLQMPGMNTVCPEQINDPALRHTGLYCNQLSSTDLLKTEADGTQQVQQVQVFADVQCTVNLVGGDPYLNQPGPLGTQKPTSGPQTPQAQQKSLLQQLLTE

| Structure (SMILES) | inhibition |
| --- | --- |
| COc1ccc(-c2nc(N3CCOCC3)nc3n[nH]c(N)c23)cc1 | 5.53% |
| COc1ccc(CNc2nc(C)cc(C)c2C#N)cc1 | -9.61% |
| CCOc1ccc(-c2[nH]ncc2-c2ccc(Cl)cc2)c(O)c1 | -8.3% |
| Cc1ccc(OCC(=O)NNC(=O)c2ccc3c(=O)n4c(nc3c2)CCC4)cc1 | -7.39% |
| CCCCCCn1nc(C(=O)OCC(=O)c2c(N)n(C)c(=O)n(C)c2=O)c2ccccc2c1=O | -6.84% |
| COc1ccc(OC)c(NC(=O)c2cc(-c3c(C)cc(C)cc3O)n[nH]2)c1 | 11.1% |
| O=C(Nc1ccncc1)c1cccc(S(=O)(=O)N2CCc3ccccc32)c1 | -21.8% |
| COc1ccc(S(=O)(=O)N(C)c2ccc(C(=O)Nc3cccnc3)cc2)cc1OC | 14.3% |
| COc1cc2c(cc1OC)CN(C(=O)c1cc(S(=O)(=O)N3CCOCC3)ccc1C)CC2 | 1.45% |
| CCCN(CCC)CCCNC(=O)c1cn(C)c2ccc(S(=O)(=O)N(C)C3CCCCC3)cc2c1=O | -13.7% |
| O=C1CC2(CCCC2)CC(=O)N1CCCCN1CCN(c2ncccn2)CC1 | 0.34% |
| COc1ccc2cc(/C=N/NC(=O)c3ccc(CN(c4ccc(C)c(C)c4)S(C)(=O)=O)cc3)c(Cl)nc2c1 | -4.08% |
| O=C(N[C@H]1c2ccccc2C[C@H]1O)[C@H]1O[C@@H](n2ccc(=O)[nH]c2=O)[C@H](O)[C@@H]1O | -26.1% |
| COCCn1c(SCC(=O)Nc2cccc(NC(C)=O)c2)nc2c([nH]c3ccccc32)c1=O | -31.7% |
| Cc1cc(OCCCN2CCCC2)ccc1Cl | -14.7% |
| Cc1ccnc(SC2CC(=O)N(c3ccc(C(C)C)cc3)C2=O)n1 (stereo not given) | 7.69% |
| COC(=O)c1cccc(NC(=O)c2ccc[n+]([O-])c2)c1 | -21.8% |
| COc1ccc(N2CCN(C(=O)c3ccc(CS(=O)c4cccc(C)c4)o3)CC2)cc1 (stereo not given) | -16.2% |
| COC(=O)C(C)Sc1nc(NCc2ccccc2)nc(N(C)C)n1 (stereo not given) | -11.2% |
| CC1=C(C(=O)OC2CCCCC2)C(c2ccc(C)o2)C2=C(CC(C)(C)CC2=O)N1 (stereo not given) | -5.08% |
| CCOC(=O)N1CCC(Nc2ncnc3c2cnn3-c2ccc(C)cc2C)CC1 | -5.68% |
| CNC(=O)CCCN1C(=O)c2ccccc2Sc2ncccc21 | -2.17% |
| COC(=O)c1cccc(NC(=O)CN2C(=O)c3ccccc3C2=O)c1 | -23.7% |
| CC(C)Cn1c(N)c(C(=O)COC(=O)c2cc3ccccc3cc2O)c(=O)n(C)c1=O | 14.6% |
| CCN(C(=O)C(C)OC(=O)CCCNC(=O)c1ccc(Cl)cc1)c1ccccc1 (stereo not given) | -2.16% |

Test system: not listed separately
Assay: repression of VP16-driven luciferase reporter – cell-based, luminescence, high throughput, counter-screen for SRC1 inhibitor project (AID 588824)
Details: cell-based VP16 transactivation luciferase luminescence; at 3.6 µM; stronger effect = higher value

| Structure (SMILES) | inhibition |
| --- | --- |
| CCC(C(=O)OCC(=O)Nc1cc(Cl)cc(Cl)c1)c1ccccc1 (stereo not given) | -3.53% |
| CC1(C)CC(=O)c2sc(N)nc2C1 | 0.81% |
| Cc1ccc(-n2ccc(-c3nn(-c4ccccc4)ccc3=O)n2)cc1 | 13.3% |
| Cc1cc(C)cc(C(=O)Nc2cccc(NC(=O)c3ccco3)c2)c1 | 9.42% |
| COc1ccc(S(=O)(=O)N2CCCCCC2)cc1C(=O)N(C)CCOc1ccccc1 | -8.6% |
| Cc1noc(C)c1COC(=O)CCN1c2ccccc2Sc2ccccc21 | -13.4% |
| CCOC(=O)C1=C(COC(=O)/C=C/c2ccc(OC)c(OC)c2)NC(=O)NC1C (stereo not given) | -2.04% |
| CCCCCOC(=O)C1=C(C)NC(=O)NC1c1ccc([N+](=O)[O-])cc1 (stereo not given) | 2.27% |
| CCCCCC(=O)N1CCN(S(=O)(=O)c2ccc3c(c2)OCCO3)CC1 | -1.65% |
| N#CC1(NC(=O)CSc2nnc(-c3ccccc3F)o2)CCCCC1 | -10.4% |
| COc1ccc(-c2csc(NC(=O)c3ccccc3NS(=O)(=O)c3ccc(C)cc3)n2)cc1 | 30.8% (active) |
| COc1cc(C(C)=O)ccc1OCC(=O)Nc1ccccc1N1CCCCC1 | 8% |
| CC(=O)c1cn(CC(=O)Nc2cccc(C)c2C)c2ccccc12 | 13% |
| O=C(Nc1ccc(Cc2ccncc2)cc1)c1ccc(S(=O)(=O)N2CCOCC2)cc1 | 9.65% |
| CC(CC(=O)Nc1ccc(Cl)c(S(=O)(=O)N2CCOCC2)c1)c1ccccc1 (stereo not given) | 38.6% (active) |
| COc1ccc(-c2nc(N3CCOCC3)nc3n[nH]c(N)c23)cc1 | 17.9% |
| COc1ccc(CNc2nc(C)cc(C)c2C#N)cc1 | -3.68% |
| CCOc1ccc(-c2[nH]ncc2-c2ccc(Cl)cc2)c(O)c1 | 3.27% |
| Cc1ccc(OCC(=O)NNC(=O)c2ccc3c(=O)n4c(nc3c2)CCC4)cc1 | -3.2% |
| CCCCCCn1nc(C(=O)OCC(=O)c2c(N)n(C)c(=O)n(C)c2=O)c2ccccc2c1=O | -3.36% |

| Structure (SMILES) | inhibition |
| --- | --- |
| COc1ccc(OC)c(NC(=O)c2cc(-c3c(C)cc(C)cc3O)n[nH]2)c1 | 6.02% |
| O=C(Nc1ccncc1)c1cccc(S(=O)(=O)N2CCc3ccccc32)c1 | 27.9% (active) |
| COc1ccc(S(=O)(=O)N(C)c2ccc(C(=O)Nc3cccnc3)cc2)cc1OC | 17.4% |
| COc1cc2c(cc1OC)CN(C(=O)c1cc(S(=O)(=O)N3CCOCC3)ccc1C)CC2 | 7.41% |
| CCCN(CCC)CCCNC(=O)c1cn(C)c2ccc(S(=O)(=O)N(C)C3CCCCC3)cc2c1=O | -9.68% |
| O=C1CC2(CCCC2)CC(=O)N1CCCCN1CCN(c2ncccn2)CC1 | 2.87% |
| COc1ccc2cc(/C=N/NC(=O)c3ccc(CN(c4ccc(C)c(C)c4)S(C)(=O)=O)cc3)c(Cl)nc2c1 | 20.7% |
| O=C(N[C@H]1c2ccccc2C[C@H]1O)[C@H]1O[C@@H](n2ccc(=O)[nH]c2=O)[C@H](O)[C@@H]1O | -8.81% |
| COCCn1c(SCC(=O)Nc2cccc(NC(C)=O)c2)nc2c([nH]c3ccccc32)c1=O | -16.2% |
| Cc1cc(OCCCN2CCCC2)ccc1Cl | -11.8% |
| Cc1ccnc(SC2CC(=O)N(c3ccc(C(C)C)cc3)C2=O)n1 (stereo not given) | -8.25% |
| COC(=O)c1cccc(NC(=O)c2ccc[n+]([O-])c2)c1 | 4.7% |
| COc1ccc(N2CCN(C(=O)c3ccc(CS(=O)c4cccc(C)c4)o3)CC2)cc1 (stereo not given) | -2.71% |
| COC(=O)C(C)Sc1nc(NCc2ccccc2)nc(N(C)C)n1 (stereo not given) | -11.6% |
| CC1=C(C(=O)OC2CCCCC2)C(c2ccc(C)o2)C2=C(CC(C)(C)CC2=O)N1 (stereo not given) | 4.47% |
| CCOC(=O)N1CCC(Nc2ncnc3c2cnn3-c2ccc(C)cc2C)CC1 | 29% (active) |
| CNC(=O)CCCN1C(=O)c2ccccc2Sc2ncccc21 | -3.21% |
| COC(=O)c1cccc(NC(=O)CN2C(=O)c3ccccc3C2=O)c1 | -3.69% |
| CC(C)Cn1c(N)c(C(=O)COC(=O)c2cc3ccccc3cc2O)c(=O)n(C)c1=O | 8.44% |
| CCN(C(=O)C(C)OC(=O)CCCNC(=O)c1ccc(Cl)cc1)c1ccccc1 (stereo not given) | -2.69% |
